# The supplement of paper PMC3334620
# Over roughly 33,000 sequences, “E-score (-0.5 to 0.5)” has its median near -0.013; the highest 2% begin near 0.3. This is one part of a sample in which the highest values are shown more often than they occur.
# Biological target: T1, Msn1 (UniProt P22148)
# T1 sequence: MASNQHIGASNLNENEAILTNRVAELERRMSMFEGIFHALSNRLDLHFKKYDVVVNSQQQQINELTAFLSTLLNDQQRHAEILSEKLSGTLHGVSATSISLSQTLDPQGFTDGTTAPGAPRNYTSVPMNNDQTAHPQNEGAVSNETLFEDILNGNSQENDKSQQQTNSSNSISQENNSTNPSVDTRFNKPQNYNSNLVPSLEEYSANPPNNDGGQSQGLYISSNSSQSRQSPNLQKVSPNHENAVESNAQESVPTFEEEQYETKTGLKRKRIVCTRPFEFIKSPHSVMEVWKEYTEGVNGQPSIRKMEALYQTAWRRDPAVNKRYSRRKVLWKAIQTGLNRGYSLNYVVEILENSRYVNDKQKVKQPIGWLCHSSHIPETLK
# Assay: PBM E-score (8-mer binding enrichment) (E-score (-0.5 to 0.5)); higher = stronger / more preferred TF binding
# Conditions: protein concentration: 200 nM; construct: GST-full length
# Experimental: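 Universal 'all 10-mer' protein binding microarrays (Agilent AMADID 015681) probed with GST-tagged S. cerevisiae TFs (full-length or DBD) made by in vitro transcription/translation (PURExpress), about 100-200 nM. Bound TF was detected with fluorescent anti-GST. Each ungapped 8-mer (which stands for itself and its reverse complement) is scored by the PBM enrichment score (E-score), a modified Wilcoxon-Mann-Whitney statistic from -0.5 to +0.5, computed with the Universal PBM Analysis Suite. Scale: above 0.35 generally sequence-specific binding.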
row,Sequence,PBM E-score
1,GAAAAGGC,-0.0462
2,GACTCATC,-0.0489
3,GGACACAA,0.462
4,AGCAAAAT,0.174
5,TATATTAA,0.232
6,AACCTCGT,-0.0168
7,CGTCCGAA,0.222
8,TACTTCAA,0.16
9,GGTTTGTA,0.0228
10,AGCGTGTC,0.0384
11,GTGTACAA,0.32
12,GACAAATA,0.483
13,CATGTCTC,0.343
14,ACGACACA,0.172
15,GGGGACCA,-0.223
16,AACTTTGA,0.12
17,ACAAAAGC,0.364
18,ATATGGAC,0.356
19,ACGTTCAG,-0.0415
20,ATGGTGGG,-0.316
21,CCTTTGTA,0.163
22,AGGACAAG,0.472
23,CGTGTCCC,0.437
24,CCGCTCGA,-0.143

row,Sequence,PBM E-score
1,CTTTGTTA,0.215
2,GTATGGAA,-0.0401
3,AAGTCGGA,0.158
4,AATTAATT,0.168
5,ATAAATGG,0.0876
6,TATGTCCA,0.465
7,ATGTCCCC,0.479
8,ATCGCTAG,0.022
9,ATCCTTGA,-0.0979
10,AACATTCA,-0.0503
11,GACATCTA,0.404
12,GGCAGCGA,-0.245
13,CACAAATC,0.0687
14,ACTTACTG,-0.113
15,ACTGTCTG,0.079
16,ACGTCCGC,0.14
17,GCTGTGCC,0.00582
18,CGGGACAA,0.463
19,ATCAGACC,-0.192
20,AATTTCAG,0.127
21,ATTAGCTA,-0.086
22,AGAACAAT,0.0106
23,GATAGACC,-0.0609
24,GTCATTGA,0.0439

row,Sequence,PBM E-score
1,CAGTTGTC,0.32
2,CGAGGGCG,-0.271
3,AACAAAAC,0.199
4,TACAAATA,0.281
5,AACTGCCC,-0.105
6,AATATTAG,0.131
7,AACGGACG,0.0165
8,CGCCCTTA,-0.0904
9,AAATGAGT,0.0295
10,ACAATACG,0.0932
11,ATACAAAA,0.2
12,AACATGTT,-0.0343
13,CCGTCCAG,-0.00159
14,GACATTGC,0.434
15,GCAGAGCC,-0.149
16,TCCGAGAA,0.346
17,GGACTTCA,0.0504
18,ATTGGACA,0.445
19,CATATGTC,0.449
20,ATAAGGAT,0.161
21,CACAGGAA,0.0261
22,AGTCCTGC,0.0243
23,ACGGACAG,0.175
24,CGTTTGAC,0.12

row,Sequence,PBM E-score
1,ACTGCTGG,-0.169
2,TCAGACCA,-0.0852
3,CATGTCTA,0.268
4,GCGAGGAC,0.0256
5,AACCGACC,-0.0206
6,GTGTCTAA,0.192
7,CCCAACGC,0.0471
8,ATCTTGCG,-0.0566
9,CTGTGTAC,0.197
10,TATGTGAA,-0.121
11,CACACTAC,-0.188
12,TCACGACA,0.322
13,GACAGAAA,0.291
14,AAAACCTG,0.0428
15,CTGAGACC,-0.18
16,GAAGTCCA,0.212
17,GTCTGAAA,0.241
18,AAGCGCTT,0.312
19,GAGAACTC,-0.162
20,ACTTTTGA,0.208
21,CCTGACAA,0.202
22,CCAGCGGC,-0.0286
